This passage reports growth results from PubChem BioAssay (NCI).

Structures are written as SMILES. The panel holds about 83,000 compounds, 20% with a hit somewhere; the sample as a whole holds those more often.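 Single-concentration screen, 48 h exposure, 96-well plates. Endpoint: percent growth. Below 10 = active.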 A number with no mark means an inactive call. Active and inactive are the calls of the source.

Among the test systems are SR leukemia; RPMI-8226 leukemia; OVCAR-8 ovarian; OVCAR-5 ovarian; OVCAR-4 ovarian; SK-OV-3 ovarian; OVCAR-3 ovarian; HS 578T breast; NCI/ADR-RES ovarian; T-47D breast; BT-549 breast; MDA-MB-435 melanoma; SW-620 colon; MCF7 breast; HCT-116 colon; HCC-2998 colon; KM12 colon; MDA-MB-468 breast; IGROV1 ovarian.
Experiment in all cases: NCI-60 one-dose screen, 48 h (100 = growth as untreated, 0 = no growth, -100 = all killed)
What all share (details): 10 µM unless noted

In the case of `Cc1cc(=O)oc2cc(OCCOc3ccc(/C=C/C(=O)Nc4ccccc4N)cc3)ccc12`, the growth was 26.1% with SR leukemia; 1.06% (active) with RPMI-8226 leukemia; 38.5% with OVCAR-8 ovarian; 39.2% with OVCAR-5 ovarian; 41.2% in the assay with OVCAR-4 ovarian; 11.1% in the assay with SK-OV-3 ovarian. The growth in the assay on OVCAR-3 ovarian was 20.3%; with HS 578T breast it was 40.6%; with NCI/ADR-RES ovarian, 16.4%; in the assay with T-47D breast, 15.3%; in the assay on BT-549 breast, -49.2% (active); with MDA-MB-435 melanoma it was 42.7%. In addition, the growth with SW-620 colon is 27.4%; with MCF7 breast it was 5.65% (active); in the assay on HCT-116 colon, 16.1%; with HCC-2998 colon it was 37.9%; with KM12 colon, 13.7%; in the assay on MDA-MB-468 breast, -45% (active).
Take `CC(=O)OC[C@@]1(C)C2CC[C@]3(C)C(CC=C4C5CC(C)(C)CC[C@]5(C(=O)Nc5cccc(C)c5)CC[C@]43C)[C@@]2(C)C[C@@H](OC(C)=O)[C@@H]1OC(C)=O` (some centres not stated): the growth is 30% in the assay with SR leukemia; 15.9% in the assay on RPMI-8226 leukemia; 39.7% in the assay with OVCAR-8 ovarian; 81.2% with OVCAR-5 ovarian; 38.6% in the assay with OVCAR-4 ovarian; 59.7% in the assay on SK-OV-3 ovarian. Moreover, the growth is 47.5% in the assay with OVCAR-3 ovarian; 77% with HS 578T breast; 36.2% with NCI/ADR-RES ovarian; 24.3% with T-47D breast; 47.4% with BT-549 breast; 48.2% with MDA-MB-435 melanoma. Also, the growth is 40.5% with SW-620 colon; 24.9% in the assay with MCF7 breast; 21.8% in the assay with HCT-116 colon; 49% in the assay on HCC-2998 colon; 48.7% in the assay on KM12 colon; 1.92% (active) in the assay on MDA-MB-468 breast.
As to `C/C(=N\N=C\c1cc([N+](=O)[O-])ccc1Cl)c1ccc2c(c1)Nc1ccccc1S2`, the growth in the assay with SR leukemia is 31.3%; in the assay with RPMI-8226 leukemia it was 71.7%; in the assay with OVCAR-8 ovarian, 16.6%; in the assay with OVCAR-5 ovarian, 69.4%; in the assay with OVCAR-4 ovarian it was -10.7% (active); in the assay on SK-OV-3 ovarian, 40.4%. In addition, the growth in the assay on OVCAR-3 ovarian was -4% (active); in the assay on HS 578T breast, 27.1%; in the assay on NCI/ADR-RES ovarian, 55%; in the assay on T-47D breast, 29.7%; in the assay on BT-549 breast, 63%; in the assay on MDA-MB-435 melanoma it was 77.2%. The growth in the assay on SW-620 colon was 50%; in the assay with MCF7 breast, 63.1%; with HCT-116 colon, 11.1%; with HCC-2998 colon, 90.5%; in the assay on KM12 colon, 89.1%; with MDA-MB-468 breast it was 34.1%.
On to `O=C1Nc2cc(Cl)ccc2/C1=C/c1cccc(OCc2ccccn2)c1`, for which the growth was -0.484% (active) with SR leukemia; -5.52% (active) in the assay on RPMI-8226 leukemia; -21% (active) in the assay on OVCAR-8 ovarian; -7.05% (active) in the assay with OVCAR-5 ovarian; 49.1% in the assay with OVCAR-4 ovarian; 52.1% in the assay with SK-OV-3 ovarian. Moreover, the growth in the assay on IGROV1 ovarian is 17.2%; in the assay on OVCAR-3 ovarian, 23.5%; in the assay with NCI/ADR-RES ovarian it was -16.7% (active); in the assay with T-47D breast it was 26%; with BT-549 breast, -12.6% (active); in the assay with MCF7 breast, 7.87% (active). In addition, the growth in the assay on HCT-116 colon was 0.558% (active); in the assay on HCC-2998 colon it was 28.9%; in the assay with KM12 colon it was 19.4%; in the assay with MDA-MB-468 breast, 1.49% (active).
With `CN(C)c1ccnc(NCCCSC(c2ccccc2)(c2ccccc2)c2ccccc2)c1`, the growth with SR leukemia was -55.5% (active); with RPMI-8226 leukemia, -58.9% (active); in the assay on OVCAR-8 ovarian it was 59.4%; with OVCAR-5 ovarian it was 84.5%; in the assay on OVCAR-4 ovarian it was 33.4%; in the assay with SK-OV-3 ovarian it was 63%. The growth was 49.6% in the assay with OVCAR-3 ovarian; 59.9% with HS 578T breast; 40.4% in the assay with NCI/ADR-RES ovarian; 28% in the assay with T-47D breast; 48.9% in the assay with BT-549 breast; 11.3% in the assay with MDA-MB-435 melanoma. Also, the growth is 8.86% (active) in the assay on SW-620 colon; -35.8% (active) in the assay on MCF7 breast; -82.3% (active) with HCT-116 colon; 12.2% in the assay on HCC-2998 colon; 46.7% in the assay on KM12 colon; -34.9% (active) in the assay with MDA-MB-468 breast.
With `Cn1cc(-c2cc3nc(-c4cn(C)c5ncccc45)cc(N)n3n2)c2cc(Cl)ccc21`, the growth in the assay with SR leukemia is -54.7% (active); in the assay with RPMI-8226 leukemia it was -13.9% (active); in the assay on OVCAR-8 ovarian, -41.4% (active); with OVCAR-5 ovarian, 0.37% (active); in the assay with OVCAR-4 ovarian, -16.5% (active); in the assay with SK-OV-3 ovarian, -67.7% (active). Besides, the growth in the assay with OVCAR-3 ovarian is -75% (active); in the assay on HS 578T breast, -29.7% (active); in the assay on NCI/ADR-RES ovarian, -43.6% (active); in the assay on T-47D breast it was -70.9% (active); in the assay with BT-549 breast, -94.6% (active); with MDA-MB-435 melanoma, -81.1% (active). Further, the growth is -86.3% (active) with SW-620 colon, -94.4% (active) with HCT-116 colon, -97.8% (active) in the assay with HCC-2998 colon and -37.2% (active) in the assay on KM12 colon.
On to `Cc1cccc(NC(=O)[C@]23CCC(C)(C)CC2C2=CCC4[C@@]5(C)C[C@@H](O)[C@H](O)[C@@](C)(CO)C5CC[C@@]4(C)[C@]2(C)CC3)c1` (some centres not stated), for which the growth is -26% (active) in the assay with SR leukemia; 2.61% (active) in the assay on RPMI-8226 leukemia; 39.3% in the assay on OVCAR-8 ovarian; -28.9% (active) with OVCAR-5 ovarian; 23.5% in the assay on OVCAR-4 ovarian; 36.9% with SK-OV-3 ovarian. Besides, the growth in the assay with OVCAR-3 ovarian was 41.3%; in the assay on HS 578T breast, 31%; in the assay on NCI/ADR-RES ovarian it was 7.61% (active); with T-47D breast it was 13.5%; in the assay with BT-549 breast, 8.83% (active); with MDA-MB-435 melanoma it was 25.5%. Also, the growth is 33.2% in the assay with SW-620 colon; -6.63% (active) in the assay on MCF7 breast; 1.25% (active) in the assay with HCT-116 colon; -64% (active) in the assay on HCC-2998 colon; 3.56% (active) with KM12 colon; -8.73% (active) in the assay with MDA-MB-468 breast.
`COc1cc2oc(-c3cccc(C(=O)Nc4ccc(Cl)cc4)c3)cc(=O)c2c(OCC(=O)N[C@@H](Cc2ccccc2)C(=O)O)c1OC`: the growth was 104% in the assay with SR leukemia; 101% with RPMI-8226 leukemia; 106% in the assay on OVCAR-8 ovarian; 101% with OVCAR-5 ovarian; 104% in the assay with OVCAR-4 ovarian; 138% in the assay with SK-OV-3 ovarian. Further, the growth with OVCAR-3 ovarian is 117%; in the assay on HS 578T breast, 108%; with NCI/ADR-RES ovarian, 104%; in the assay with T-47D breast it was 109%; in the assay with BT-549 breast it was 125%; in the assay with MDA-MB-435 melanoma, 101%. The growth in the assay on SW-620 colon was 99.2%; in the assay on MCF7 breast, 93.2%; with HCT-116 colon it was 109%; with HCC-2998 colon it was 121%; with KM12 colon, 105%; in the assay with MDA-MB-468 breast, 112%.
Turning to `CSc1ccc(C(=O)Nc2ccc3nnn(/C(C#N)=C/c4ccccn4)c3c2)cc1`, the growth in the assay on SR leukemia was -9.41% (active); with RPMI-8226 leukemia, -40.8% (active); in the assay on OVCAR-8 ovarian, 10%; in the assay on OVCAR-5 ovarian, -77.4% (active); with OVCAR-4 ovarian, 37%; in the assay with SK-OV-3 ovarian, 64.4%. Also, the growth in the assay with IGROV1 ovarian is -44.9% (active); in the assay on OVCAR-3 ovarian it was -30.8% (active); with NCI/ADR-RES ovarian, 11.2%; in the assay on T-47D breast, -45.3% (active); with BT-549 breast, -67.9% (active); in the assay on MDA-MB-435 melanoma, -20.9% (active). Also, the growth with MCF7 breast was -79% (active); in the assay with HCT-116 colon, -5.03% (active); in the assay on HCC-2998 colon it was -76.3% (active); in the assay on KM12 colon, -57.1% (active); in the assay on MDA-MB-468 breast it was -69.1% (active).
